# The supplement of paper PMC10849652
# Of roughly 7,900 targets only a part is listed; those with a hit were picked by preference. About 0.6% of all pairs of compound and target were hits. A number with no mark means an inactive call.
# Assays:
# Test in all cases: log2 fold change, soluble protein after heating vs DMSO (PISA); higher = thermal stabilisation; K562 cells, 10 uM, 30 min; active = over 0.2 and 3.5 SD of the protein, either way, in both replicates (recomputed)
# [1] = compound: Cc1ccc(NC(=O)c2ccc(CN3CC[C@H](N(C)C)C3)c(C(F)(F)F)c2)cc1Nc1nccc(-c2cncnc2)n1 [bafetinib]
# Method in brief: (§1)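 Quantification of soluble protein used TMTpro 16plex LC-MS/MS, with channel sums equalised. Samples were the supernatant after 21,000xg for 90 min of pooled aliquots from K562 cells (2×10^6 cells/mL) treated with 10 μM compound for 30 min, heated for 3 min over 48°C-58°C, and extracted in PBS with 0.5% NP-40 at 4°C. Values, from duplicates, describe thermal stability against control samples on a log2 fold-change scale.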
# [2] = compound: FC(F)(F)c1ccc(/C=C/c2nc(COc3ccc(CCCCn4ccnn4)cc3)co2)cc1 [mubritinib]
# Method in brief: as §1
# [3] = compound: NC1(c2ccc(-c3nc4ccn5c(=O)[nH]nc5c4cc3-c3ccccc3)cc2)CCC1
# Method in brief: as §1
# [4] = compound: O=C(O)c1ccc2c(c1)nc(Nc1cccc(Cl)c1)c1ccncc12 [silmitasertib]
# Method in brief: as §1
# [5] = compound: Cc1cccc(CC(=O)N2CCc3c2ccc(-c2cn(C)c4ncnc(N)c24)c3F)n1
# Method in brief: as §1
# [6] = compound: Cc1nc(Nc2ncc(C(=O)Nc3c(C)cccc3Cl)s2)cc(N2CCN(CCO)CC2)n1 [dasatinib]
# Method in brief: as §1
# [7] = compound: Cn1cc(-c2ccc3c(c2)CCN3C(=O)Cc2cccc(C(F)(F)F)c2)c2c(N)ncnc21
# Method in brief: as §1
# [8] = compound: Cn1cc(-c2ccc3nnc(C(F)(F)c4ccc5ncccc5c4)n3n2)cn1
# Method in brief: as §1
# [9] = compound: Cn1cncc1[C@@](N)(c1ccc(Cl)cc1)c1ccc2c(c1)c(-c1cccc(Cl)c1)cc(=O)n2C [tipifarnib]
# Method in brief: as §1
# [10] = compound: NC(=O)Nc1cc(-c2cccc(F)c2)sc1C(=O)N[C@H]1CCCNC1
# Method in brief: as §1
# [11] = compound: NC(=O)c1cnc(N[C@@H]2CCCC[C@@H]2N)nc1Nc1cccc(-n2nccn2)c1
# Method in brief: as §1
# [12] = compound: NCC(=O)Nc1ccc(-n2nc(C(F)(F)F)cc2-c2ccc3c(ccc4ccccc43)c2)cc1
# Method in brief: as §1
# [13] = compound: Nc1ccccc1NC(=O)c1ccc(CNC(=O)OCc2cccnc2)cc1 [entinostat]
# Method in brief: as §1
# [14] = compound: O=C(CCCCCCC(=O)Nc1ccccc1)NO [vorinostat]
# Method in brief: as §1
# [15] = compound: O=C(CCCCCCNC(=O)c1cnc(N(c2ccccc2)c2ccccc2Cl)nc1)NO [citarinostat]
# Method in brief: as §1
# [16] = compound: O=C1NC(=O)C(c2cnc3ccccn23)=C1c1cn2c3c(cc(F)cc13)CN(C(=O)N1CCCCC1)CC2
# Method in brief: as §1
# [17] = compound: c1cc(OCCN2CCCCC2)cc(-c2n[nH]c3ccc(-c4nnc[nH]4)cc23)c1
# Method in brief: as §1
# [18] = compound: Cc1cn(-c2cc(NC(=O)c3ccc(C)c(Nc4nccc(-c5cccnc5)n4)c3)cc(C(F)(F)F)c2)cn1 [nilotinib]
# Method in brief: as §1
# [19] = compound: Cc1nc(Nc2n[nH]c3c2CN(C(=O)N[C@H](CN(C)C)c2ccccc2)C3(C)C)c2sccc2n1
# Method in brief: as §1
# [20] = compound: Cc1ncc(-c2ccnc(Nc3ccc(S(C)(=O)=O)cc3)n2)n1C(C)C
# Method in brief: as §1
# Chain of UniProt P41247 (P41247 whole entry, looked up): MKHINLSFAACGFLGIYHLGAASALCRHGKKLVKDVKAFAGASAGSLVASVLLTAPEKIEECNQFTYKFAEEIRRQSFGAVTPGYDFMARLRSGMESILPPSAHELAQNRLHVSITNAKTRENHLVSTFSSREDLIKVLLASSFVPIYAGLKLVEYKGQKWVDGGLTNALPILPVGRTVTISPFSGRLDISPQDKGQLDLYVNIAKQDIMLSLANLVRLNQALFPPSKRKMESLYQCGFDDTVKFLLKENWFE
# Chain of UniProt Q12974 (Q12974 whole entry, looked up): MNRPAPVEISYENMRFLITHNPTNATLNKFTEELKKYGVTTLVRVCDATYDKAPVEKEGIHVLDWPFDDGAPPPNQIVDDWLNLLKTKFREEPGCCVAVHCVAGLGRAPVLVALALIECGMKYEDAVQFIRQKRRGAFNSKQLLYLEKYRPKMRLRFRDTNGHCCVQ
# Chain of UniProt O00329 (O00329 whole entry, looked up): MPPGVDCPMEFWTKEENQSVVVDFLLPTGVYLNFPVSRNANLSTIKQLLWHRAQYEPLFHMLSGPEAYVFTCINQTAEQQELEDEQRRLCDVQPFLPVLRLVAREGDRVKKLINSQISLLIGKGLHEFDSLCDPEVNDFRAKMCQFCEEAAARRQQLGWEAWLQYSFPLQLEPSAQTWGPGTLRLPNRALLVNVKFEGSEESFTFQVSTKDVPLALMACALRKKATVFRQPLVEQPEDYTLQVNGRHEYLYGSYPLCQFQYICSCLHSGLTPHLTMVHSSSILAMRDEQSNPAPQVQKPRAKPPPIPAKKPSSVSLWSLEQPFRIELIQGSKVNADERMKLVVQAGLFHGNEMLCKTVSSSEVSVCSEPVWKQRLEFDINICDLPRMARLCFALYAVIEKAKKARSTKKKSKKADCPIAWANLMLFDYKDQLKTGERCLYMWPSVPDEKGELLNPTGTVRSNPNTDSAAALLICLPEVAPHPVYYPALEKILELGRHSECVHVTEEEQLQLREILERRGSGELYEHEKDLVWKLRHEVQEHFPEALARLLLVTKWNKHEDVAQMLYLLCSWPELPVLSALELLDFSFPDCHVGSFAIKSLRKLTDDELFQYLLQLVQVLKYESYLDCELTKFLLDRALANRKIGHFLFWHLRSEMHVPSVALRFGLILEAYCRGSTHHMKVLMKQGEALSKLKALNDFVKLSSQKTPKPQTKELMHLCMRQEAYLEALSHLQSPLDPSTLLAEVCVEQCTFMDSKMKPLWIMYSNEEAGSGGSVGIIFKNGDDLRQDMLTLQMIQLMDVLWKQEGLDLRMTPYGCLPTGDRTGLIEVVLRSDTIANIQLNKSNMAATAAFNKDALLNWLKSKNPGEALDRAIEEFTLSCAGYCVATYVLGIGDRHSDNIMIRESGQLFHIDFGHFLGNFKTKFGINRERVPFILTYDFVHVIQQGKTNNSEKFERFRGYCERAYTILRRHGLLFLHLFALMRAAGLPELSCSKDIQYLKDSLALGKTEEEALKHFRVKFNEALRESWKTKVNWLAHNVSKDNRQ
# Chain of UniProt P51817 (P51817 whole entry, looked up): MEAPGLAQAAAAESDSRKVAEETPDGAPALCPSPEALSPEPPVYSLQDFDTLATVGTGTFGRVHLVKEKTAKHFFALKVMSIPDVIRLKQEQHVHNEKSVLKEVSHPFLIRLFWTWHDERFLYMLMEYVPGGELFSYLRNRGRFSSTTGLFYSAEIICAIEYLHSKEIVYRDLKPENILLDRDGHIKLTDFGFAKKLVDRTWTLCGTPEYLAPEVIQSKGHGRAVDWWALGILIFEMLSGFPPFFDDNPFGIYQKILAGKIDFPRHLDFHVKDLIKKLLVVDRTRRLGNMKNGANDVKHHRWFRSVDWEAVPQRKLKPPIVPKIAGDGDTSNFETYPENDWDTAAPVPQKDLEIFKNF
# Chain of UniProt Q14671 (Q14671 whole entry, looked up): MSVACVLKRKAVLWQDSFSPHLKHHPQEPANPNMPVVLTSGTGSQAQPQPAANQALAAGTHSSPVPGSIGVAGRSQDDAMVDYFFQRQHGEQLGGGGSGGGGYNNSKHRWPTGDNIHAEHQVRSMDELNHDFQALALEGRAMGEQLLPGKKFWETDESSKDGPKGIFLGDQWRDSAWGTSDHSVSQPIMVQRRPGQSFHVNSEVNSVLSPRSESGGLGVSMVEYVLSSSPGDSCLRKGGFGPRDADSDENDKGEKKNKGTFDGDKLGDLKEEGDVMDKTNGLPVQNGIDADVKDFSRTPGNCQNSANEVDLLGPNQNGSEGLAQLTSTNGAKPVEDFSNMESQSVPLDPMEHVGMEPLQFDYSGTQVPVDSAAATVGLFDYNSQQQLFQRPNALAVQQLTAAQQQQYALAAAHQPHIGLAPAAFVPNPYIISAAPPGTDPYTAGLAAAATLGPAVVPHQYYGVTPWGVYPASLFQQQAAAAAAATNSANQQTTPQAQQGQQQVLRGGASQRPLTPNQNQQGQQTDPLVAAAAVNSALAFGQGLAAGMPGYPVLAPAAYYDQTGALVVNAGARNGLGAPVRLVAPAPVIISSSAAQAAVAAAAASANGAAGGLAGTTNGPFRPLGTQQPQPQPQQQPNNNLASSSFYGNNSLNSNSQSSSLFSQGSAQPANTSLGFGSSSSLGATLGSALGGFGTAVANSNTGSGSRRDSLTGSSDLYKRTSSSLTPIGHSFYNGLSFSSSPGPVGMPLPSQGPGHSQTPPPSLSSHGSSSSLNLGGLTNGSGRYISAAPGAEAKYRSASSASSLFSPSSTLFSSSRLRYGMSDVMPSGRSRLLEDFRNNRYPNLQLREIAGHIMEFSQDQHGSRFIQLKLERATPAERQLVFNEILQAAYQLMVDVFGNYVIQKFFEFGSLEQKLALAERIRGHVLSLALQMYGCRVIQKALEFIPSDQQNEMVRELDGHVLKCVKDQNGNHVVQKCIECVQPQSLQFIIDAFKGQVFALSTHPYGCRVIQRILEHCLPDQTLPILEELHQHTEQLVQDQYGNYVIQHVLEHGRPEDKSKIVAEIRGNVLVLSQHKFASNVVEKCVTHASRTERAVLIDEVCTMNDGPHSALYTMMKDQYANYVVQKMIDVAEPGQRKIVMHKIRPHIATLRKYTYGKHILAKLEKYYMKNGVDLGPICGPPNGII
# Chain of UniProt Q8N2W9 (Q8N2W9 whole entry, looked up): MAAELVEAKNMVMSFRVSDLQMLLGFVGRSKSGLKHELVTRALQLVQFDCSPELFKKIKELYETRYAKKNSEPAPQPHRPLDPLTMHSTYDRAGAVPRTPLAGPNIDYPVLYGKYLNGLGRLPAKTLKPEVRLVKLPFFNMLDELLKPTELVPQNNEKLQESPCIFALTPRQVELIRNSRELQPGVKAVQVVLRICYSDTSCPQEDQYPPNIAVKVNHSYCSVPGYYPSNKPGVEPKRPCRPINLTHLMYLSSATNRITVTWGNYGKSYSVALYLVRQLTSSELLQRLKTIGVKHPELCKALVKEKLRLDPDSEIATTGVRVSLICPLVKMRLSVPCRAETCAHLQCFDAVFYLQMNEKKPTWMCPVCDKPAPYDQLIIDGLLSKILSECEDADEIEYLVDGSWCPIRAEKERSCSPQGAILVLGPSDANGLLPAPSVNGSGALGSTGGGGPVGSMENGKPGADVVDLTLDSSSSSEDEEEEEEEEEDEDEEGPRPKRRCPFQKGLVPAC
# Chain of UniProt Q7Z3K3 (Q7Z3K3 whole entry, looked up): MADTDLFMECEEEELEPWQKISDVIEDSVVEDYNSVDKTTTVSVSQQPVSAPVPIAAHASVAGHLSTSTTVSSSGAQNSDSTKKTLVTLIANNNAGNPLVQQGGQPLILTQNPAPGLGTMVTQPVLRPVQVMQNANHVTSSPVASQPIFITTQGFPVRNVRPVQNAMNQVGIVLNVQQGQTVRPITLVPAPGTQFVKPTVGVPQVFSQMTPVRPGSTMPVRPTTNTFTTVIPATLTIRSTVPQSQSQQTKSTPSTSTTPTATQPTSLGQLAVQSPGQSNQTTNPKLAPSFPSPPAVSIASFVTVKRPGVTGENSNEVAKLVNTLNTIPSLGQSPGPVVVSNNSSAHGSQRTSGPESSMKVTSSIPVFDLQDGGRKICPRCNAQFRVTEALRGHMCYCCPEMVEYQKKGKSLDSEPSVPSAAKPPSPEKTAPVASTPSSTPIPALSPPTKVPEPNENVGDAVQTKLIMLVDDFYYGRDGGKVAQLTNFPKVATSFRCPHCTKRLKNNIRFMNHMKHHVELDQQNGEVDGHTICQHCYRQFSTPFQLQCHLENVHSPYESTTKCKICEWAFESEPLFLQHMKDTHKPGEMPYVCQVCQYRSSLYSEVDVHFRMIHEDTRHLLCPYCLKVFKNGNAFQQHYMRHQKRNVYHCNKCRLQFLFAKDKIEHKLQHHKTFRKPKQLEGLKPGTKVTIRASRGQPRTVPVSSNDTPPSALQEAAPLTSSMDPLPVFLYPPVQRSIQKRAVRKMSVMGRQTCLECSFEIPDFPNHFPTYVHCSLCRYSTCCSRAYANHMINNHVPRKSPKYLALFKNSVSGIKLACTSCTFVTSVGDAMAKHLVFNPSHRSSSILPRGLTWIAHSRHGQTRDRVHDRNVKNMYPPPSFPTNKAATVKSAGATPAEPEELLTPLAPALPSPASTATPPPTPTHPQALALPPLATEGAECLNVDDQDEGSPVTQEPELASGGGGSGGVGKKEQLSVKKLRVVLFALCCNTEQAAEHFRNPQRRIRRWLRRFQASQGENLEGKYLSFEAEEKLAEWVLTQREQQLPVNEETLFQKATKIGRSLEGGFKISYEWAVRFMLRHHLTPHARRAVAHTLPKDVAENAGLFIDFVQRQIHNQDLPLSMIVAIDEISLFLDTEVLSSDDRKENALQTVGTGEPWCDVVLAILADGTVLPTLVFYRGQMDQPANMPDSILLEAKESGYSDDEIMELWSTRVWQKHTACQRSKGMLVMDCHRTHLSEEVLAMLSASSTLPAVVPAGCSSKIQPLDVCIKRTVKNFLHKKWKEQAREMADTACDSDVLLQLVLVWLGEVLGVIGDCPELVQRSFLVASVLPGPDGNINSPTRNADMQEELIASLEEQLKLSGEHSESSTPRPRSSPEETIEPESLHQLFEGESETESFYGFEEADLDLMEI
Target,log2 fold change [1],log2 fold change [2],log2 fold change [3],log2 fold change [4],log2 fold change [5],log2 fold change [6],log2 fold change [7],log2 fold change [8],log2 fold change [9],log2 fold change [10],log2 fold change [11],log2 fold change [12],log2 fold change [13],log2 fold change [14],log2 fold change [15],log2 fold change [16],log2 fold change [17],log2 fold change [18],log2 fold change [19],log2 fold change [20]
PRKX (UniProt P51817),-0.039,0.108,-0.243,0.153,–,–,–,–,–,–,–,–,–,–,–,–,–,–,–,–
POGZ (UniProt Q7Z3K3),–,–,–,–,0.174,-0.318,0.072,0.061,-0.124,0.009,0.167,-0.028,-0.031,-0.186,-0.206,-0.114,-0.483 (active),–,–,–
PSMA3 (UniProt H0YJ03),–,–,–,–,–,0.133,0.036,-0.017,0.02,–,-0.059,-0.048,–,–,0.081,–,0.143,–,–,–
PLCXD1 (UniProt Q9NUJ7),-0.642 (active),–,–,–,–,–,–,-0.099,–,–,–,–,–,–,–,–,–,–,–,–
PIK3CD (UniProt O00329),0.033,–,–,–,–,–,-0.228,0.074,0.031,0.086,0.014,-0.047,-0.008,–,-0.285,-0.092,0.143,–,–,–
PNPLA4 (UniProt P41247),-0.339,0.826 (active),-0.357,0.012,–,-0.165,0.156,0.078,-0.039,0,-0.118,0.131,-0.093,–,0.602,–,-0.071,0.128,-0.019,-0.001
QRICH1 (UniProt Q2TAL8),0.042,-0.01,-0.137,0.047,–,-0.206,0.043,0.108,-0.159,-0.043,-0.119,-0.093,0.168,–,0.11,-0.276,0.027,-0.093,-0.118,0.078
POLR2C (UniProt P19387),0.012,-0.097,-0.131,0.118,–,-0.031,0.003,-0.06,-0.081,-0.046,-0.026,-0.196,-0.031,–,0.017,-0.023,-0.195,-0.042,0.073,0.3 (active)
PTEN isoform 2 (UniProt P60484),–,–,–,–,0.158,–,–,-0.087,-0.212,–,–,–,–,0.024,0.089,–,0.066,–,–,–
POLR2M (UniProt Q6EEV4),-0.215,0.035,-0.065,0.03,–,-0.003,0.135,–,-0.095,0.027,-0.09,-0.056,-0.148,–,0.029,-0.122,-0.009,0.107,-0.016,-0.022
PSMD8 (UniProt K7ERW6),–,–,–,–,–,–,–,–,–,–,–,-0.417,–,–,–,–,–,–,–,–
PIAS4 (UniProt Q8N2W9),–,0.199,0.094,-0.271,0,-0.116,–,0.313,0.002,–,–,–,–,-0.014,–,-0.404,–,–,–,–
PRKD2 (UniProt M0R346),-0.147,–,–,–,-0.136,–,–,–,–,-0.279,–,–,0.032,0.021,–,-0.15,–,–,–,–
PTP4A2 (UniProt Q12974),-0.045,0.047,0.079,0.052,–,0.089,0.094,-0.013,0.048,-0.161,-0.286,-0.023,0.011,–,0.016,-0.168,-0.045,0.007,-0.056,-0.43 (active)
PHC3 isoform 7 (UniProt Q8NDX5),0.222,0.191,-0.125,-0.018,–,–,0.018,–,-0.016,0.158,–,–,0.1,–,0.172,0.567 (active),-0.014,-0.187,0.01,0
PUM1 (UniProt Q14671),–,–,–,–,-0.202,-0.207,0.229,–,–,–,0.058,–,–,-0.037,–,–,–,–,–,–
PRR14L (UniProt Q5THK1),–,–,–,–,-0.156,–,0.019,–,-0.039,–,-0.205,-0.176,–,-0.009,–,–,–,-0.027,-0.044,-0.007
PSMC1 (UniProt G3V4X1),–,–,–,–,-0.579,–,0.066,–,0.479,–,–,–,–,0.168,–,–,–,-0.195,0.042,-0.046
